{"source": "PubChem BioAssay (NCI)", "test_in_all_cases": "NCI-60 one-dose screen, 48 h (100 = growth as untreated, 0 = no growth, -100 = all killed)", "key": {"[1]": {"system": "HCT-15 colon"}, "[2]": {"system": "HT29 colon"}, "[3]": {"system": "SNB-75 CNS"}, "[4]": {"system": "SNB-19 CNS"}, "[5]": {"system": "U251 CNS"}, "[6]": {"system": "PC-3 prostate"}, "[7]": {"system": "SK-MEL-5 melanoma", "settings": "10 µM unless noted"}, "[8]": {"system": "UACC-62 melanoma"}, "[9]": {"system": "LOX IMVI melanoma", "settings": "10 µM unless noted"}, "[10]": {"system": "SK-MEL-28 melanoma"}}, "note": "Several values for one entry are separate records, joined by “and”; a condition that tells them apart may be missing. Equal values may be shown once. The panel holds about 83,000 compounds, 20% with a hit somewhere; the sample as a whole holds those more often.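 In brief: 96-well plates, 48 h treatment, single concentration, percent growth endpoint.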 Activity calls are given as the source filed them. Rule for the calls: active = growth percent below 10; inactive = the rest.", "data": [{"smiles": "O=C(O)/C=C/C=C/c1ccccc1", "values": [{"measurement": "growth", "setting": "[1]; 10 µM unless noted", "value": "102% (inactive) and 108% (inactive)"}, {"measurement": "growth", "setting": "[2]; 10 µM unless noted", "value": "100% (inactive) and 103% (inactive)"}, {"measurement": "growth", "setting": "[3]; 10 µM unless noted", "value": "103% (inactive) and 98.4% (inactive)"}, {"measurement": "growth", "setting": "[4]; 10 µM unless noted", "value": "97.1% (inactive) and 100% (inactive)"}, {"measurement": "growth", "setting": "[5]; 10 µM unless noted", "value": "106% (inactive) and 96.9% (inactive)"}, {"measurement": "growth", "setting": "[6]; 10 µM unless noted", "value": "97.4% (inactive) and 101% (inactive)"}, {"measurement": "growth", "setting": "[7]", "value": "102% (inactive) and 94.7% (inactive)"}, {"measurement": "growth", "setting": "[8]; 10 µM unless noted", "value": "96.1% (inactive) and 102% (inactive)"}, {"measurement": "growth", "setting": "[9]", "value": "99.3% (inactive) and 97.9% (inactive)"}, {"measurement": "growth", "setting": "[10]; 10 µM unless noted", "value": "103% (inactive) and 109% (inactive)"}]}, {"smiles": "Cc1cc(=NO)cc(C)n1O", "values": [{"measurement": "growth", "setting": "[1]; 10 µM unless noted", "value": "113% (inactive)"}, {"measurement": "growth", "setting": "[2]; 10 µM unless noted", "value": "114% (inactive)"}, {"measurement": "growth", "setting": "[3]; 10 µM unless noted", "value": "92.6% (inactive)"}, {"measurement": "growth", "setting": "[4]; 10 µM unless noted", "value": "103% (inactive)"}, {"measurement": "growth", "setting": "[5]; 10 µM unless noted", "value": "113% (inactive)"}, {"measurement": "growth", "setting": "[6]; 10 µM unless noted", "value": "102% (inactive)"}, {"measurement": "growth", "setting": "[7]", "value": "112% (inactive)"}, {"measurement": "growth", "setting": "[8]; 10 µM unless noted", "value": "102% (inactive)"}, {"measurement": "growth", "setting": "[9]", "value": "99.9% (inactive)"}, {"measurement": "growth", "setting": "[10]; 10 µM unless noted", "value": "112% (inactive)"}]}, {"smiles": "COc1ccc([N+](=O)[O-])cc1OC", "values": [{"measurement": "growth", "setting": "[1]; 10 µM unless noted", "value": "96.3% (inactive) and 98.9% (inactive)"}, {"measurement": "growth", "setting": "[2]; 10 µM unless noted", "value": "112% (inactive) and 101% (inactive)"}, {"measurement": "growth", "setting": "[3]; 10 µM unless noted", "value": "98% (inactive)"}, {"measurement": "growth", "setting": "[4]; 10 µM unless noted", "value": "102% (inactive) and 107% (inactive)"}, {"measurement": "growth", "setting": "[5]; 10 µM unless noted", "value": "104% (inactive) and 95.6% (inactive)"}, {"measurement": "growth", "setting": "[6]; 10 µM unless noted", "value": "94.1% (inactive) and 102% (inactive)"}, {"measurement": "growth", "setting": "[7]", "value": "104% (inactive) and 106% (inactive)"}, {"measurement": "growth", "setting": "[8]; 10 µM unless noted", "value": "104% (inactive) and 107% (inactive)"}, {"measurement": "growth", "setting": "[9]", "value": "98.2% (inactive) and 101% (inactive)"}, {"measurement": "growth", "setting": "[10]; 10 µM unless noted", "value": "95.9% (inactive) and 107% (inactive)"}]}, {"smiles": "S=c1nc[nH]c2nc[nH]c12", "values": [{"measurement": "growth", "setting": "[1]; 10 µM", "value": "39.1% (inactive)"}, {"measurement": "growth", "setting": "[1]; 50 µM", "value": "15.6% (inactive)"}, {"measurement": "growth", "setting": "[2]; 10 µM", "value": "41.7% (inactive)"}, {"measurement": "growth", "setting": "[2]; 50 µM", "value": "14.3% (inactive)"}, {"measurement": "growth", "setting": "[3]; 10 µM", "value": "55.9% (inactive)"}, {"measurement": "growth", "setting": "[3]; 50 µM", "value": "43.7% (inactive)"}, {"measurement": "growth", "setting": "[4]; 10 µM", "value": "96.3% (inactive)"}, {"measurement": "growth", "setting": "[4]; 50 µM", "value": "91.6% (inactive)"}, {"measurement": "growth", "setting": "[5]; 10 µM", "value": "51.5% (inactive)"}, {"measurement": "growth", "setting": "[5]; 50 µM", "value": "36.8% (inactive)"}, {"measurement": "growth", "setting": "[6]; 10 µM", "value": "53.5% (inactive)"}, {"measurement": "growth", "setting": "[6]; 50 µM", "value": "43.2% (inactive)"}, {"measurement": "growth", "setting": "[8]; 10 µM", "value": "15.8% (inactive)"}, {"measurement": "growth", "setting": "[8]; 50 µM", "value": "19.8% (inactive)"}, {"measurement": "growth", "setting": "[8]; 750 µM", "value": "15.6% (inactive) and 1.72% (active)"}, {"measurement": "growth", "setting": "[10]; 10 µM", "value": "114% (inactive)"}, {"measurement": "growth", "setting": "[10]; 50 µM", "value": "75.6% (inactive)"}]}, {"smiles": "C/C=C(/C(=O)NC(N)=O)C(C)C", "values": [{"measurement": "growth", "setting": "[1]; 10 µM unless noted", "value": "110% (inactive)"}, {"measurement": "growth", "setting": "[2]; 10 µM unless noted", "value": "106% (inactive)"}, {"measurement": "growth", "setting": "[3]; 10 µM unless noted", "value": "120% (inactive)"}, {"measurement": "growth", "setting": "[4]; 10 µM unless noted", "value": "110% (inactive)"}, {"measurement": "growth", "setting": "[5]; 10 µM unless noted", "value": "98.8% (inactive)"}, {"measurement": "growth", "setting": "[6]; 10 µM unless noted", "value": "105% (inactive)"}, {"measurement": "growth", "setting": "[7]", "value": "115% (inactive)"}, {"measurement": "growth", "setting": "[8]; 10 µM unless noted", "value": "110% (inactive)"}, {"measurement": "growth", "setting": "[9]", "value": "100% (inactive)"}, {"measurement": "growth", "setting": "[10]; 10 µM unless noted", "value": "117% (inactive)"}]}, {"smiles": "CC(C)=NOC(C)C(=O)O", "note": "(stereo not drawn)", "values": [{"measurement": "growth", "setting": "[1]; 10 µM unless noted", "value": "102% (inactive)"}, {"measurement": "growth", "setting": "[2]; 10 µM unless noted", "value": "110% (inactive)"}, {"measurement": "growth", "setting": "[3]; 10 µM unless noted", "value": "97.9% (inactive)"}, {"measurement": "growth", "setting": "[4]; 10 µM unless noted", "value": "108% (inactive)"}, {"measurement": "growth", "setting": "[5]; 10 µM unless noted", "value": "104% (inactive)"}, {"measurement": "growth", "setting": "[6]; 10 µM unless noted", "value": "92.9% (inactive)"}, {"measurement": "growth", "setting": "[7]", "value": "107% (inactive)"}, {"measurement": "growth", "setting": "[8]; 10 µM unless noted", "value": "89.4% (inactive)"}, {"measurement": "growth", "setting": "[9]", "value": "97.4% (inactive)"}, {"measurement": "growth", "setting": "[10]; 10 µM unless noted", "value": "113% (inactive)"}]}, {"smiles": "Nc1c(S(=O)(=O)O)cc(Br)c2c1C(=O)c1ccccc1C2=O", "values": [{"measurement": "growth", "setting": "[1]; 10 µM unless noted", "value": "107% (inactive) and 114% (inactive)"}, {"measurement": "growth", "setting": "[2]; 10 µM unless noted", "value": "100% (inactive) and 108% (inactive)"}, {"measurement": "growth", "setting": "[3]; 10 µM unless noted", "value": "86.7% (inactive) and 90.7% (inactive)"}, {"measurement": "growth", "setting": "[4]; 10 µM unless noted", "value": "111% (inactive) and 107% (inactive)"}, {"measurement": "growth", "setting": "[5]; 10 µM unless noted", "value": "102% (inactive) and 105% (inactive)"}, {"measurement": "growth", "setting": "[6]; 10 µM unless noted", "value": "92% (inactive) and 84.9% (inactive)"}, {"measurement": "growth", "setting": "[7]", "value": "99.6% (inactive) and 90.8% (inactive)"}, {"measurement": "growth", "setting": "[8]; 10 µM unless noted", "value": "108% (inactive) and 104% (inactive)"}, {"measurement": "growth", "setting": "[9]", "value": "102% (inactive) and 103% (inactive)"}, {"measurement": "growth", "setting": "[10]; 10 µM unless noted", "value": "109% (inactive) and 113% (inactive)"}]}, {"smiles": "C#CCOC(=O)C(N)CS", "note": "(stereo not drawn)", "values": [{"measurement": "growth", "setting": "[1]; 10 µM unless noted", "value": "100% (inactive)"}, {"measurement": "growth", "setting": "[2]; 10 µM unless noted", "value": "110% (inactive)"}, {"measurement": "growth", "setting": "[3]; 10 µM unless noted", "value": "81.9% (inactive)"}, {"measurement": "growth", "setting": "[4]; 10 µM unless noted", "value": "99.7% (inactive)"}, {"measurement": "growth", "setting": "[5]; 10 µM unless noted", "value": "101% (inactive)"}, {"measurement": "growth", "setting": "[6]; 10 µM unless noted", "value": "90.5% (inactive)"}, {"measurement": "growth", "setting": "[7]", "value": "104% (inactive)"}, {"measurement": "growth", "setting": "[8]; 10 µM", "value": "88.5% (inactive)"}, {"measurement": "growth", "setting": "[8]; 100 µM", "value": "87.6% (inactive) and 90.2% (inactive)"}, {"measurement": "growth", "setting": "[9]", "value": "101% (inactive)"}, {"measurement": "growth", "setting": "[10]; 10 µM unless noted", "value": "94.9% (inactive)"}]}, {"smiles": "O=[N+]([O-])c1cccc2ccc(N/N=C/c3ccccc3O)nc12", "values": [{"measurement": "growth", "setting": "[1]; 10 µM unless noted", "value": "93.6% (inactive) and 98% (inactive)"}, {"measurement": "growth", "setting": "[2]; 10 µM unless noted", "value": "93.3% (inactive) and 106% (inactive)"}, {"measurement": "growth", "setting": "[3]; 10 µM unless noted", "value": "67.8% (inactive) and 87.9% (inactive)"}, {"measurement": "growth", "setting": "[4]; 10 µM unless noted", "value": "99.3% (inactive) and 108% (inactive)"}, {"measurement": "growth", "setting": "[5]; 10 µM unless noted", "value": "93.7% (inactive) and 98.6% (inactive)"}, {"measurement": "growth", "setting": "[6]; 10 µM unless noted", "value": "76.1% (inactive) and 84.4% (inactive)"}, {"measurement": "growth", "setting": "[7]", "value": "88% (inactive) and 90.9% (inactive)"}, {"measurement": "growth", "setting": "[8]; 10 µM unless noted", "value": "85.5% (inactive) and 94.6% (inactive)"}, {"measurement": "growth", "setting": "[9]", "value": "83.6% (inactive) and 91.4% (inactive)"}, {"measurement": "growth", "setting": "[10]; 10 µM unless noted", "value": "134% (inactive) and 109% (inactive)"}]}, {"smiles": "COC(=O)c1nc(N)nc(C(=O)OC)c1C(=O)c1cccc2ccccc12", "values": [{"measurement": "growth", "setting": "[1]; 10 µM unless noted", "value": "102% (inactive)"}, {"measurement": "growth", "setting": "[2]; 10 µM unless noted", "value": "104% (inactive)"}, {"measurement": "growth", "setting": "[3]; 10 µM unless noted", "value": "104% (inactive)"}, {"measurement": "growth", "setting": "[4]; 10 µM unless noted", "value": "103% (inactive)"}, {"measurement": "growth", "setting": "[5]; 10 µM unless noted", "value": "108% (inactive)"}, {"measurement": "growth", "setting": "[6]; 10 µM unless noted", "value": "97% (inactive)"}, {"measurement": "growth", "setting": "[7]", "value": "98.9% (inactive)"}, {"measurement": "growth", "setting": "[8]; 10 µM unless noted", "value": "97.2% (inactive)"}, {"measurement": "growth", "setting": "[9]", "value": "95.3% (inactive)"}, {"measurement": "growth", "setting": "[10]; 10 µM unless noted", "value": "106% (inactive)"}]}]}
